# Results: PubChem BioAssay AID757 (NMMLSC, 2007)
# The whole screen tested about 190,000 compounds, of which about 520 (0.27%) were called active. About 2% were inconclusive and are not listed. What follows is part of a selection rich in actives, with near analogues and random picks from the rest. Values without a mark were called inactive.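 The calls were made as follows: active = GTP binding activity at least 20 points away from the 100% control level, either lower or higher; inconclusive = compound flagged as likely green fluorescent, judged across all proteins; inactive = the rest.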
# Molecular target: Ras-related C3 botulinum toxin substrate 1 (Homo sapiens) (UniProt P63000)
# Assay: wildtype Rac1 GTP binding modulators, primary screen, biochemical, GST-Rac1 beads, flow cytometry, multiplex (AID 757)
# Details: fluorescent GTP binding, at 10 µM, actives lie on both sides, 0 = cold GTP competed, 100 = untreated
row,Compound,GTP binding activity (% of control)
1,COc1ccc(Br)cc1/C=N/Nc1ccc(Cl)c(C(=O)O)c1,93%
2,O=C(/C=C/c1ccc(Cl)c([N+](=O)[O-])c1)c1cccnc1,78% (active)
3,CC(=O)Cn1ncc(N2CCOCC2)c(Br)c1=O,95%
4,COc1cc(C=O)c(Br)cc1OCC(=O)NCc1ccccc1,97%
5,CN(C)CCN=c1cc(-c2ccccc2)oc2ccc(Cl)cc12,102%
6,CCOC(=O)c1sc(-c2cccc([N+](=O)[O-])c2)cc1N,101%
7,CCn1ccnc1CN(C)Cc1nc(-c2ccc3c(c2)OCO3)no1,99%
8,O=C(CNC(=O)c1cc(=O)[nH]c2ccccc12)Nc1ccc(F)c(F)c1,97%
9,Cc1ccc(NC(=O)NC2CCCCC2)cc1S(=O)(=O)N1CCOCC1,99%
10,CC(NC(=O)COC(=O)c1ccc2c(c1)OCO2)c1ccccc1 (stereo not given),101%
11,COc1ccc(C)cc1NC(=S)Nc1ccccc1SC,100%
12,CC1=C(C(=O)N(C)C)C(c2ccccc2OC(F)F)NC(=O)N1 (stereo not given),101%
13,CCc1nc(C)cn1S(=O)(=O)c1cc([N+](=O)[O-])ccc1Cl,96%
14,Cc1nc2ccc(NC(=S)N3CCC(C)CC3)cc2nc1C,100%
15,CCN(CC(=O)NCc1cccs1)C(=O)c1ccccc1F,98%
16,O=c1/c(=C/c2ccc(CNS(=O)(=O)c3ccccc3)o2)sc2n1CCN=2,64% (active)
17,CNC(=S)Nc1ccc([N+](=O)[O-])cc1,101%
18,Cc1cc(C)cc(C(=O)NCC(=O)OCC(=O)N2CCCCC2)c1,99%
19,COc1ccc(NC(=O)N2CCCC(c3nc(-c4ccc(F)cc4)no3)C2)cc1 (stereo not given),103%
20,COc1cc2c(cc1OC)CC1(CCCCC1)N=C2,102%
21,CC/C(O)=C1\C(=O)CC(C)(C)CC1=NCCc1nc2ccccc2[nH]1,106%
22,COc1ccc(S(=O)(=O)N2CCOCC2)cc1C(=O)Nc1nc2ccccc2s1,75% (active)
23,CCN(CC)C(=O)CS(=O)CC(=O)Nc1cc(OCCOC)c(Cl)cc1Cl (stereo not given),103%
24,Cc1ccc2c(=O)oc(N(C)C)nc2c1,94%
25,CN(C)S(=O)(=O)c1ccc(NC(=O)N2CCOCC2)cc1,100%

row,Compound,GTP binding activity (% of control)
1,Cc1cccc(NC(=S)NC23CN4CN(CN(C4)C2)C3)c1,99%
2,Cc1ccc(OCC(=O)NC(C)c2ccccc2)c([N+](=O)[O-])n1 (stereo not given),98%
3,CCOc1ccc(-n2cnnn2)cc1S(=O)(=O)N1CCC(C)CC1C (stereo not given),97%
4,O=C(NCCCN1CCOCC1)c1ccc([N+](=O)[O-])cc1[N+](=O)[O-],102%
5,Cc1cccc(NC(=S)N2CCC(O)CC2)c1C,100%
6,O=C(NCCCn1ccnc1)C(=O)c1cn(CC(=O)N2CCCCCC2)c2ccccc12,100%
7,CN(CCN1CCOCC1)Cc1nc(-c2ccc3c(c2)OCO3)no1,98%
8,CC(=O)c1ccc(-c2nnc(CCC(=O)N(C)Cc3cnc4ccccn34)o2)s1,92%
9,Cc1ccc(Cl)cc1NC(=O)c1ccccn1,90%
10,CSc1nsc(SC)c1NC(=O)OC1CCCCC1,30% (active)
11,COCCn1c(C)cc(C(=O)CSc2nc3ccccc3c(=O)n2C(C)COC)c1C (stereo not given),97%
12,Cc1ccc(Nc2c(F)c(F)c(F)c(F)c2C(=O)O)c(C)c1,154% [activator] (active)
13,COc1ccc(NC(=O)c2cc3nc(-c4ccccc4)cc(C)n3n2)cc1OC,78% (active)
14,CCOc1cc(C2C(C(=O)OC(C)C)=C(C)NC3=C2C(=O)CCC3)cc([N+](=O)[O-])c1O (stereo not given),98%
15,O=C(CSc1ccccc1F)NC1CCS(=O)(=O)C1 (stereo not given),96%
16,COc1ccc(/C=N/NC(=O)CNC(=O)c2ccc(S(=O)(=O)N3CCCC3)cc2)c(OC)c1,98%
17,CN(C(=O)COc1ncnc2c1cnn2-c1ccccc1)C1CCCCC1,102%
18,COC(=O)c1cc2nc(-c3ccccc3)cc(C(F)(F)F)n2n1,99%
19,CCOc1ccc(N2CC(C(=O)NCCN3C(=O)S/C(=C\c4cccnc4)C3=O)CC2=O)cc1 (stereo not given),95%
20,Cc1cccc(NC(=O)CSc2nc3[nH]ncc3c(=O)[nH]2)c1,97%
21,N/C(=N\OC(=O)c1ccc2c(c1)OCO2)c1ccc(Br)cc1,94%
22,CC(Oc1ccc(Br)cc1Br)C(=O)NC1CCCC1 (stereo not given),96%
23,COc1cc(NS(=O)(=O)c2ccc(NC(=O)c3ccc(S(=O)(=O)N4CCCCC4)cc3)cc2)ncn1,95%
24,CS(=O)(=O)N(CC(=O)N1CCCC1)Cc1ccccc1,106%
25,CNc1[nH]ncc1[N+](=O)[O-],95%

row,Compound,GTP binding activity (% of control)
1,CC1(C)CN=C(N2CCN(c3ncnc4sc5c(c34)CCCC5)CC2)S1,99%
2,Cc1ccc(NC(=S)NC(=O)c2ccc(-c3ccccc3)cc2)c(C)c1,99%
3,COc1cc(CNC2CCCC2)c(Br)cc1OCc1ccccc1,96%
4,CSc1ncccc1C(=O)NC1CCCCCC1,99%
5,CCOc1ccccc1N=C1NC(=O)CS1,96%
6,COc1ccc(OC)c(NC(=O)CN(Cc2ccc(Cl)cc2)S(C)(=O)=O)c1,97%
7,COc1cccc(NC(=O)c2ccc(S(=O)(=O)N(C)C)cc2)c1,104%
8,O=C(CSc1ccccc1)Nc1ccc(C(=O)Nc2cccc(O)c2)cc1,75% (active)
9,CC(=O)c1c(C)[nH]c(C(=O)Nc2cc(S(=O)(=O)N(C)C)ccc2C)c1C,97%
10,S=c1[nH]nc(/C=C/c2ccccc2)o1,93%
11,COc1ccc(NC(=O)c2c(SC)nsc2SC)cc1,110%
12,O=C(CC1CCCCC1)NCc1ccc(F)cc1,100%
13,CN1CCN(C(=O)CCc2ncc(C(F)(F)F)cc2Cl)CC1,96%
14,CC1(C)OC(=O)C(=CNC(CO)C(=O)O)C(=O)O1 (stereo not given),100%
15,COc1ccc(N2CCN(C(=O)C3CCN(S(=O)(=O)c4ccc(C)cc4)CC3)CC2)cc1,101%
16,Cc1ccc(CSc2nc3[nH]ncc3c(=O)[nH]2)cc1,77% (active)
17,COc1ccc(NC(=O)c2ccccc2[N+](=O)[O-])cc1OC,105%
18,O=C(NCCCN1CCOCC1)c1ccc(N2CCCC2)c([N+](=O)[O-])c1,99%
19,O=c1cc(O)c(-c2cccc(C(F)(F)F)c2)c(Cl)[nH]1,97%
20,CCn1cc(C(=O)Nc2cc(C)ccc2C)c(=O)c2ccc(C)nc21,100%
21,COCCN1C(=O)c2oc3c(C)cc(C)cc3c(=O)c2C1c1cccc(O)c1 (stereo not given),104%
22,Cc1nc(-c2ccccc2)sc1C(=O)/C=C/N(C)C,96%
23,Cc1ccc(C(=O)CS(C)(=O)=O)cc1,101%
24,O=C1c2oc3ccccc3c(=O)c2C(c2cccc(O)c2)N1c1ccccn1 (stereo not given),106%
25,CCCCCN1CC(O)=C(c2nc(-c3ccc(Cl)cc3)cs2)C1=N,135% [activator] (active)

row,Compound,GTP binding activity (% of control)
1,COc1cccc(CNC(=O)CCC2CCCN(C(=O)c3cc(C)[nH]n3)C2)c1 (stereo not given),100%
2,CC(=O)NC(Cc1ccc(F)c(F)c1)C(=O)NC1CCN(C(=O)c2ccc(C)cc2)CC1 (stereo not given),103%
3,CCOC(=O)CCCN1CC(O)=C(c2nc3ccccc3s2)C1=N,102%
4,Cc1ccc(NC(=O)CSc2nnc(CNC(=O)c3ccccc3F)o2)cc1,92%
5,O=C(CN1CCN(Cc2ccc(F)cc2Cl)C1=O)NCc1cccs1,99%
6,Cc1ccc(CCCOC(=O)C[N+]2(C)CCCCC2)cc1,100%
7,CC(C)(C)c1ccc(C(=O)CSc2ncn[nH]2)cc1,105%
8,COc1ccc(CC(NC(C)=O)C(=O)NC2CCN(C(=O)C3CC3)CC2)cc1OC (stereo not given),101%
9,O=C(NCC(=O)N(CC1CCCO1)C(C(=O)NC1CCCCC1)c1ccccc1)c1ccco1 (stereo not given),103%
10,COc1ncnc2sc3c(c12)CCCC3,104%
11,COc1ccc(S(=O)(=O)N2CCOCC2)cc1NC(=O)CSc1ncnc2ccccc12,93%
12,O=C(CSc1nn(-c2ccc(F)cc2)c(=S)s1)NC1CCS(=O)(=O)C1 (stereo not given),104%
13,N#Cc1ccc(CSc2nnc3ccccn23)cc1,104%
14,COc1cccc(-c2ccc(SCC(=O)N3CCN(c4ccccc4)CC3)nn2)c1,92%
15,CC(=O)N1N=C(c2ccccc2)OC1c1cccnc1 (stereo not given),98%
16,O=C(Nc1cccnc1)c1ccc(Cl)c([N+](=O)[O-])c1,98%
17,CC1CC1C(=O)OCC(=O)c1c(N)n(C)c(=O)n(C)c1=O (stereo not given),92%
18,Cc1cc(C)c2c(NC(=O)C3CC3)nn(C)c2n1,98%
19,O=C(O)/C=C/c1cn(-c2ccccc2)nc1-c1cccs1,94%
20,O=S(=O)(c1cccc(C(F)(F)F)c1)N1CCN(c2cnccn2)CC1,99%
21,Oc1ccccc1C=NC1CCCCC1N=Cc1ccccc1O (stereo not given),100%
22,COc1ccc(-n2c(O)c(C=NCC(c3ccco3)N3CCCC3)c3ccccc3c2=O)cc1OC (stereo not given),102%
23,CC(=O)c1ccc(N2CCN(S(=O)(=O)c3c(C)[nH]c(=O)[nH]c3=O)CC2)cc1,99%
24,O=C(C1CCCN1S(=O)(=O)c1ccc(Br)cc1)N1CCOCC1 (stereo not given),97%
25,O=C(OCC(=O)c1cccs1)c1ccc([N+](=O)[O-])o1,99%
